USP30 inh = inhibitors of human USP30 deubiquitinase | Ubiquitin carboxyl-terminal hydrolase 30 (Homo sapiens), Q70CQ3 | purified USP30, Ub-rhodamine cleavage fluorescence | inhibition, % at 25 µM | actives 5.3% (n = 47,000)
Target sequence (Q70CQ3 whole entry, looked up): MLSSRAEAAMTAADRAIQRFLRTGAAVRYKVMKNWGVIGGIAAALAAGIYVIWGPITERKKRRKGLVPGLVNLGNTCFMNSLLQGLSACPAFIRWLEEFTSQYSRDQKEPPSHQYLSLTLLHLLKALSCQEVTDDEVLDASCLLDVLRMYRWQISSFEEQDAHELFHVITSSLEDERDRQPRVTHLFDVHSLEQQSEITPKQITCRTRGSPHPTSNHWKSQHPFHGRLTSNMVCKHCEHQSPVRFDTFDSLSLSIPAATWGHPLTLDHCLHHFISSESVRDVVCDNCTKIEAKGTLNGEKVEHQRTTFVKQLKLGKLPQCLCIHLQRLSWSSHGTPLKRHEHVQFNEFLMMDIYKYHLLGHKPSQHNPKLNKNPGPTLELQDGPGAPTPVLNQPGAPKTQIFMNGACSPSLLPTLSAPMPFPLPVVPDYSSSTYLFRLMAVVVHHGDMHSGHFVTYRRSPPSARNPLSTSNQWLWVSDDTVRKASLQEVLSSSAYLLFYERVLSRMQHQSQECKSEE
USP28 block = inhibitors of human USP28 deubiquitinase. Ubiquitin carboxyl-terminal hydrolase 28 (Homo sapiens), Q96RU2. actives 3% (n = 47,000). inhibition, % at 25 µM. purified USP28, Ub-rhodamine cleavage fluorescence, 30 min
* = called active by the depositor; i = inactive. Only some compounds are listed: those with a hit (about 7% of all), similar ones and a draw of the others. Cut-off read from the data, not from the text of the source: active = inhibition above about 30%; inactive = the rest.

SMILES	USP30 inh	USP28 block
O=C(NCCN1CCc2ccccc2C1)Nc1ccc(C(F)(F)F)cc1	-4.4	46.2*
COc1ccc(N(CC(=O)Nc2ccccc2F)S(=O)(=O)c2ccccc2)cc1OC	10.1	6.5
O=C(c1ccc(C(F)(F)F)cc1)N1CCN(c2ccc(NCc3ccccc3)nn2)CC1	-12.1	-4.5
COc1ccc(/C=C/c2ccc(=O)n(Cc3ccccc3)n2)cc1	16.4	13.0
CN(CCc1noc(-c2ccccc2Cl)n1)C(=O)c1ccc(C#N)cc1	31.0*	12.6
Cc1ccc2[nH]c3c(=O)n(CC4CCCO4)cnc3c2c1 (stereo not given)	43.5*	-4.3
NS(=O)(=O)c1ccc(CCNC(=O)Cc2cc(-c3ccc(F)cc3F)on2)cc1	-8.4	21.6
COc1cccc(C2Cn3c(C)cnc3CN2C(=O)c2ncoc2C)c1 (stereo not given)	-1.9	0.2
CC(Oc1ccccc1)c1nc2ccccc2n1CC(=O)N1CCc2ccccc21 (stereo not given)	12.1	0.5
O=C(CC(C(=O)Nc1ccc2c(c1)OCO2)C(=O)c1ccccc1)Nc1ccc(Cl)cc1F (stereo not given)	58.9*	19.2
CCOc1ccc(N2C(=O)N(CC(=O)c3ccc(F)cc3)c3ccccc3S2(=O)=O)cc1	13.1	13.7
CCCCCCCCCCCCCCCC(=O)NC(CCC(=O)O)C(=O)NC(CCCN)C(=O)NC1Cc2ccc(cc2)OC(=O)C(C(C)CC)NC(=O)C(Cc2ccc(O)cc2)NC(=O)C(CCC(N)=O)NC(=O)C2CCCN2C(=O)C(C(C)C)NC(=O)C(CCC(=O)O)NC(=O)C(C(C)O)NC1=O (stereo not given)	-4.6	12.5
CC1=C(c2ccccc2)S(=O)(=O)N(CC(=O)Nc2cccc(F)c2)C1=O	-15.1	-1.3
Cc1noc(-c2cc(=O)n(CC(=O)NCc3ccccc3F)c3ccccc23)n1	46.4*	7.7
CC(C)(C)c1ccc(S(=O)(=O)Nc2ccc(Cc3ccncc3)cc2)cc1	36.4*	2.5
Cc1ccc(-n2cc(C(=O)N3CCc4ccccc4C3)nn2)cc1	-1.0	-4.3
O=C(Nc1cccc(Br)c1)NC1CCS(=O)(=O)C1 (stereo not given)	16.1	-1.4
Clc1ccc(Cc2nnc(-c3cccnc3)o2)cc1	0.5	31.1*
Cc1ccc(-c2cc(C(=O)Nc3cccc(C)c3)[nH]n2)cc1	-75.7	-12.3
COc1ccc2c(N3CCC(C(=O)N4CCCCC4)CC3)c(C#N)cnc2c1	8.3	-1.9
CC(=O)N1CCN([C@@H]2[C@@H](O)[C@H](Oc3ccccc3)C[C@H]2NC(=O)c2ccccn2)CC1	-12.7	-7.6
O=C1CCSc2ccc(Cl)cc2N1Cc1ccc(Cl)cc1	29.8	41.8*
Cc1cc(=O)n(C)c2c(O)c3c(cc12)c(C)cc(=O)n3C	4.0	69.5*
CCn1c(C(=O)O)c(CNCc2ccc3c(c2)OCO3)c2ccccc21	4.0	4.1
CC(NC(=O)c1ccccc1)c1nc2ccccc2n1CC(=O)Nc1ccc(C#N)cc1 (stereo not given)	-1.4	0.3
SMILES	USP30 inh	USP28 block
Cc1ccc(NC(=O)CC2C(=O)Nc3nc(-c4ccccc4)nn32)cc1 (stereo not given)	20.9	11.3
COc1ccc(C(=O)N(C)CCc2noc(-c3ccc(Cl)cc3)n2)cc1	0.7	-3.5
O=C(c1ccccc1)N1CCCC(c2nn(CCOc3ccccc3)c3nccnc23)C1 (stereo not given)	24.8	14.3
Cc1ccc(NC(=O)c2ccc(N3CCCCC3)nn2)cc1F	i	-0.2
SC(COCc1ccccc1)CN1CCN(c2ccccc2)CC1 (stereo not given)	44.0*	24.0
Cc1c(C(=O)Nc2ccc(Cl)cc2)nnn1-c1ccc(F)cc1	23.0	10.4
COc1ccc(CNC(=O)CCn2c(=O)c3sccc3n(Cc3cccc([N+](=O)[O-])c3)c2=O)cc1	12.6	10.7
CCc1nc(Nc2ccc3c(c2)SC2=NCCN23)c2oc3ccccc3c2n1	41.3*	62.7*
CCc1ccc(NC(=O)C2CCN(c3nc4nc[nH]c(=O)c4s3)CC2)cc1	33.7*	-2.7
O=C(C1CC1)N1CC[C@@H]2NS(=O)(=O)c3ccccc3O[C@H]2CC1	27.6	4.0
CCn1c(CNS(=O)(=O)c2ccc(Br)cc2)nnc1SCc1cccc(OC)c1	2.7	6.7
COc1ccc(NC(=O)CSc2nc3ccccc3c3nc(C)nn23)cc1OC	32.0*	18.9
Cc1nnc(-c2cn(CC(=O)N3CCc4ccccc43)c3ccccc23)o1	-7.3	0.7
COc1ccc(NC(=O)c2cc(-c3ccco3)on2)c(OC)c1	-149.6	-46.6
Cn1c(COc2cccc3cccnc23)nnc1SCC(=O)c1ccc(Cl)cc1Cl	-0.6	37.2*
O=C(Nc1ccc(F)cc1)N(Cc1ccc2c(c1)OCO2)Cc1cc2cc3c(cc2[nH]c1=O)OCCO3	22.6	5.0
Cc1ccc(-n2c(=O)[nH]c3c(C(N)=O)nc(-c4cccnc4)nc32)cc1	33.6*	18.5
Cc1ccsc1C1CCCCCN1S(=O)(=O)c1cc(F)ccc1F (stereo not given)	-2.5	-4.2
O=C1N[C@H](Cc2c[nH]c3ccccc23)C(=O)N[C@H]1Cc1c[nH]c2ccccc12	35.7*	12.3
CCOc1ccc(NC(=O)c2cc(-c3ccccc3)c(N3CCOCC3)s2)cc1	12.8	5.1
O=S1(=O)C[C@@H](N2CCN(c3ncccn3)CC2)[C@H](S(=O)(=O)c2ccc(F)cc2)C1	-2.8	1.3
COc1ncccc1CN(C)C(=O)CCc1c[nH]c2ccccc12	0.3	-0.3
COc1cccc(NC(=O)[C@H](C)NC(=O)c2cc3cc(OC)ccc3n2C)c1	-46.9	-12.8
O=C(NCc1ccccc1Cl)C1CCN(c2ccc(-c3ccccc3)nn2)CC1	41.1*	5.8
COc1ccc(NC(=O)COC(=O)C2CCCN2S(=O)(=O)c2ccccc2F)c(OC)c1 (stereo not given)	-0.6	9.4
SMILES	USP30 inh	USP28 block
Cc1nc(C)n(CC2CCCN2Cc2nc(-c3ccco3)no2)n1 (stereo not given)	-47.1	-19.5
COc1ccc(C(=O)CSc2nnc(-c3cc4cccc(OC)c4o3)n2C)cc1OC	52.7*	-0.3
COc1cc2c(c(OC)c1OC)-c1ccc(NCCc3ccccc3)c(=O)cc1[C@@H](NC(C)=O)CC2	-107.4	-41.2
COc1ccc(-c2ccc(=O)n(CC3CCNCC3)n2)cc1	26.1	15.6
c1csc(-c2nc(Nc3ccc4c(c3)CCC4)c3ccccc3n2)c1	-85.9	-40.0
O=C(Nc1ccc2c(c1)OCCO2)C1CN(C(=O)c2ccc3c(c2)OCO3)C1	5.2	43.2*
CC(C)c1cc(NCc2ccccc2)n2nc(-c3cccnc3)nc2n1	55.4*	20.2
CC(C)c1noc(-c2ccc(OCC(=O)N3CCN(c4ccccc4F)CC3)cc2)n1	-0.1	-2.3
CC(=O)O[C@@H]1/C=C(/C)[C@H](OC(=O)c2ccc(O)cc2)C/C=C(/C)CCCC1(C)C	15.3	6.1
C[C@@H](C(=O)NCCc1ccc(F)cc1)N1C(=O)N2CCc3c([nH]c4ccccc34)[C@@]2(C)C1=O	18.0	22.2
O=c1c2[nH]c3ccccc3c2ncn1CCC1=CCCCC1	-6.9	-31.1
Cc1cc(C)n(CC2CCCCN2C(=O)CCc2ccncc2)n1 (stereo not given)	0.6	-10.3
O=C(Nc1ccc(F)cc1F)c1cc(-c2ccccn2)n[nH]1	16.5	-7.3
CC(C)COc1ccc(-c2nonc2NC(=O)C2COc3ccccc3O2)cc1 (stereo not given)	29.0	8.6
Cc1ccc(S(=O)(=O)N2CC[C@@H]3CN(C(=O)c4ccccc4)[C@@H]3C2)cc1	35.1*	12.1
CCOC(=O)N1CCC(NC(=O)CCn2c(=S)oc3ccccc32)CC1	34.1*	16.8
CN(C)S(=O)(=O)c1cccc(NC(=O)c2cc(-c3cccs3)on2)c1	18.2	10.7
Cn1c(SCC(=O)c2ccc(F)cc2)nnc1-c1cc2ccccc2o1	88.4*	12.4

Screens as filed in PubChem.
